This passage reports growth results from PubChem BioAssay (NCI).

SMILES strings stand for the structures. This is part of a sample that, as a whole, favours compounds with a hit. Of some 83,000 tested, about 20% had one in any assay.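 Note: values are percent growth. 100 is the growth of untreated cells, values between 100 and 0 indicate rising inhibition; between -100 and 0 indicates cell death.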 Unmarked numbers belong to inactive results. Calls of active or inactive are those of the source. Rule for the calls: active = growth percent below 10; inactive = the rest.

The subject of the first assay is MDA-MB-435 melanoma. In words: NCI-60 one-dose screen, 48 h (100 = growth as untreated, 0 = no growth, -100 = all killed). As to conditions: 10 µM unless noted.
In the case of `CCN1C(=O)N(CC)C2SC(N/N=C/c3cccs3)=NC21` (stereo unspecified), the growth is -31.7% (active).

Regarding `O=C1NC(=O)/C(=C/c2ccc(OCc3cc4ccccc4nc3Cl)cc2)S1`, the growth is 98.3%.

Regarding `O=C(NNc1nc2cc(F)c(F)cc2n2cccc12)c1ccncn1`, the growth is 33%.

As for `C#C[C@]1(O)CC[C@H]2[C@@H]3CC=C4c5sc(Nc6nc(C)cc(OC)n6)nc5CC[C@]4(C)[C@H]3CC[C@@]21C`, the growth was 34.7%.

`CCNC(=O)Oc1ccc(/C(=C(/C)c2ccc(Cl)cc2)c2ccc(OCCN3CCCC3)cc2)cc1`: the growth was 89.8%.

Regarding `O=C(NNc1nc2cc(F)c(F)cc2n2cccc12)c1cccnn1`, the growth was 27.8%.

Take `O=C(O)CNS(=O)(=O)c1ccc(Oc2ccc(S(=O)(=O)NCC(=O)O)cc2)cc1`: the growth was 106%.

With `Cc1cc(NS(=O)(=O)c2ccc(-c3cnc(C4CC4)o3)cc2)ccc1I`, the growth is 3.85% (active).

In the case of `COc1ccc(CCN2C(=O)CSC2=S)cc1OC`, the growth is 93.6%.

On to `Cc1ccc(/C=C/CC(=O)Nc2ccc(C(=O)Nc3ccc(F)cc3N)cc2)cn1`, for which the growth was 47.2%.

On to `C[C@H]1[C@H](C)CC[C@]2(COC(=O)c3cccnc3)CC[C@]3(C)C(=CC[C@@H]4[C@@]5(C)CCCNC(C)(C)[C@@H]5CC[C@]43C)[C@H]12`, for which the growth was 68.5%.

As for `Fc1ccccc1/C=C(/C1=NCCN1)n1cnc2ccccc21`, the growth is 96.2%.

Regarding `COc1ccc(CN2C(=O)/C(=C/c3nc(CO)cs3)SC2=S)cc1`, the growth is 89.7%.

Take `O=C(Nc1cc(F)cc2cccnc12)c1cnc(N2CCOCC2)cn1`: the growth is 90.9%.

As for `CC1OC(O[C@@H]2[C@H](O)C(CO)OC(O[C@H]3COC(O[C@H]4CC[C@]5(C)[C@H]6CC[C@]78OC[C@@]9(CCC(C)(C)C[C@H]97)[C@H](O)C[C@@]8(C)[C@]6(C)CC[C@H]5C4(C)C)[C@@H](OC4OC(CO)[C@@H](O)[C@@H](O)[C@@H]4O)[C@@H]3O)[C@H]2OC2OC[C@@H](O)[C@@H](O)[C@@H]2O)[C@@H](O)[C@@H](O)[C@H]1O` (stereo partly specified), the growth is -82.8% (active).

Regarding `Cc1ccc(/C=C/CC(=O)Nc2ccc(C(=O)Nc3ccc(F)cc3N)nc2)cn1`, the growth was 18.6%.

For `C#CCOc1ccc(C(Nc2ccc(OC)cc2)c2nnnn2C2CCCCC2)cc1` (stereo unspecified), the growth was 101%.

As for `COc1cc(C(=O)c2cc(C(C)=O)c3c4ccccc4ccn23)cc(OC)c1OC`, the growth is 5.4% (active).

Consider `Cc1[nH]nc2ccc(-c3nc4cnc(N5CCN(C)CC5)cn4c3Nc3ccc(F)cc3Br)cc12`, for which the growth is 30.7%.

As to `O=C(Nc1cccc(Cl)c1)Nc1nc2ccc(-c3cccc4ccccc34)cc2s1`, the growth was 54.3%.

With `Cc1cc(C(=O)Nc2ccc(SC#N)cc2)c(C)o1`, the growth is 103%.

With `CN1CCN(c2ccc(NC(=O)Nc3ccc4c(ccn4-c4cccc(C(N)=O)n4)c3)cc2C(F)(F)F)CC1`, the growth is -45.2% (active).

Take `O=C(Nc1ccc(Cl)cc1)Nc1nc2ccc([N+](=O)[O-])cc2s1`: the growth was -27.7% (active).

Consider `NC(=O)c1c(NC(=O)c2cccc(OC(F)(F)F)c2)sc2c1CCC(=O)C2`, for which the growth was 64.7%.

In the case of `O=C(/C=C1\C=CN(CCCCO)c2ccccc21)n1ccc2ccccc21`, the growth was 106%.

For the compound `O=C1c2c(c3c4cccnc4[nH]c3c3ccc4ccccc4c23)C(=O)N1CCN1CCNCC1`, the growth is 89.9%.

With `O=C(Nc1ccccc1)Nc1nc2ccc([N+](=O)[O-])cc2s1`, the growth was 2.4% (active).

With `Cc1cc(Cl)cc(NS(=O)(=O)c2ccc(-c3cnc(C4CC4)o3)cc2)c1`, the growth is -23.8% (active).

As for `CCOC(=O)C1=C(C)Nc2nc3ccccc3n2C1c1cccc(Br)c1` (stereo unspecified), the growth was 7.44% (active).

With `CCOC(=O)c1nn(-c2ccc(C)cc2)c(=O)c2c(N)c(C#N)c(-c3ccc(OC)cc3)cc12`, the growth is 106%.

Take `Cc1ccc(NC(=O)c2cccc(CN3CCN(C)CC3)c2)cc1Oc1ccc(-c2[nH]nc3ncnc(N)c23)cc1`: the growth is 56.3%.

As for `O=C1c2c(c3c4cc(Br)ccc4[nH]c3c3ccc4ccccc4c23)C(=O)N1CCN1CCCCC1`, the growth is -41.8% (active).

Take `CC(C)(C)OC(=O)N1CCN(S(=O)(=O)/N=C2\NC(=O)NC2=C(Cl)Cl)CC1`: the growth is 103%.

For another assay, the system named is SW-620 colon. Described as above. The conditions noted are these: 10 µM unless noted.
Regarding `CCN1C(=O)N(CC)C2SC(N/N=C/c3cccs3)=NC21` (stereo unspecified), the growth is 19.8%.

Consider `O=C1NC(=O)/C(=C/c2ccc(OCc3cc4ccccc4nc3Cl)cc2)S1`, for which the growth is 104%.

As to `O=C(NNc1nc2cc(F)c(F)cc2n2cccc12)c1ccncn1`, the growth is 23.5%.

For `C#C[C@]1(O)CC[C@H]2[C@@H]3CC=C4c5sc(Nc6nc(C)cc(OC)n6)nc5CC[C@]4(C)[C@H]3CC[C@@]21C`, the growth is 23.6%.

As to `CCNC(=O)Oc1ccc(/C(=C(/C)c2ccc(Cl)cc2)c2ccc(OCCN3CCCC3)cc2)cc1`, the growth was 83.1%.

With `O=C(NNc1nc2cc(F)c(F)cc2n2cccc12)c1cccnn1`, the growth is 22%.

As for `O=C(O)CNS(=O)(=O)c1ccc(Oc2ccc(S(=O)(=O)NCC(=O)O)cc2)cc1`, the growth was 102%.

With `Cc1cc(NS(=O)(=O)c2ccc(-c3cnc(C4CC4)o3)cc2)ccc1I`, the growth was 25.5%.

In the case of `COc1ccc(C(=O)c2c(N)c(C#N)cn2-c2cccc(OC)c2)cc1`, the growth is 9.11% (active).

With `COc1ccc(CCN2C(=O)CSC2=S)cc1OC`, the growth is 57.9%.

Consider `Cc1ccc(/C=C/CC(=O)Nc2ccc(C(=O)Nc3ccc(F)cc3N)cc2)cn1`, for which the growth was 46.3%.

In the case of `O=C(NNc1nc2cc(F)cc(F)c2n2cccc12)c1ccncn1`, the growth is 20.8%.

`C[C@H]1[C@H](C)CC[C@]2(COC(=O)c3cccnc3)CC[C@]3(C)C(=CC[C@@H]4[C@@]5(C)CCCNC(C)(C)[C@@H]5CC[C@]43C)[C@H]12`: the growth is 39.1%.

Take `Fc1ccccc1/C=C(/C1=NCCN1)n1cnc2ccccc21`: the growth was 101%.

In the case of `COc1ccc(CN2C(=O)/C(=C/c3nc(CO)cs3)SC2=S)cc1`, the growth is 77.8%.

For the compound `O=C(Nc1cc(F)cc2cccnc12)c1cnc(N2CCOCC2)cn1`, the growth is 51.3%.

As to `CC1OC(O[C@@H]2[C@H](O)C(CO)OC(O[C@H]3COC(O[C@H]4CC[C@]5(C)[C@H]6CC[C@]78OC[C@@]9(CCC(C)(C)C[C@H]97)[C@H](O)C[C@@]8(C)[C@]6(C)CC[C@H]5C4(C)C)[C@@H](OC4OC(CO)[C@@H](O)[C@@H](O)[C@@H]4O)[C@@H]3O)[C@H]2OC2OC[C@@H](O)[C@@H](O)[C@@H]2O)[C@@H](O)[C@@H](O)[C@H]1O` (stereo partly specified), the growth is -75.9% (active).

For the compound `C#C[C@]1(O)CC[C@H]2[C@@H]3CC=C4c5sc(Nc6cccc(Cl)n6)nc5CC[C@]4(C)[C@H]3CC[C@@]21C`, the growth is -61% (active).

For `Cc1ccc(/C=C/CC(=O)Nc2ccc(C(=O)Nc3ccc(F)cc3N)nc2)cn1`, the growth was 26.8%.

In the case of `O=C1[C@@H]2Cc3c([nH]c4ccccc34)[C@H](c3c(Cl)cccc3Cl)N2C(=O)CN1C1CCN(Cc2ccccc2)CC1`, the growth is 10.6%.

As to `C#CCOc1ccc(C(Nc2ccc(OC)cc2)c2nnnn2C2CCCCC2)cc1` (stereo unspecified), the growth was 98.3%.

As to `COc1cc(C(=O)c2cc(C(C)=O)c3c4ccccc4ccn23)cc(OC)c1OC`, the growth was 44.5%.

Take `Cc1[nH]nc2ccc(-c3nc4cnc(N5CCN(C)CC5)cn4c3Nc3ccc(F)cc3Br)cc12`: the growth was 32.8%.

For `O=C(Nc1cccc(Cl)c1)Nc1nc2ccc(-c3cccc4ccccc34)cc2s1`, the growth was 43.7%.

As to `Cc1cc(C(=O)Nc2ccc(SC#N)cc2)c(C)o1`, the growth is 104%.

`O=C(NNc1nc2cc(F)c(F)cc2n2cccc12)c1ncccn1`: the growth is 26.4%.

`CN1CCN(c2ccc(NC(=O)Nc3ccc4c(ccn4-c4cccc(C(N)=O)n4)c3)cc2C(F)(F)F)CC1`: the growth is -10.5% (active).

For the compound `O=C(Nc1ccc(Cl)cc1)Nc1nc2ccc([N+](=O)[O-])cc2s1`, the growth was 0.202% (active).

As for `NC(=O)c1c(NC(=O)c2cccc(OC(F)(F)F)c2)sc2c1CCC(=O)C2`, the growth is 18.3%.

With `O=C(/C=C1\C=CN(CCCCO)c2ccccc21)n1ccc2ccccc21`, the growth is 104%.

As for `O=C1c2c(c3c4cccnc4[nH]c3c3ccc4ccccc4c23)C(=O)N1CCN1CCNCC1`, the growth was 55.9%.

As to `O=C(Nc1ccccc1)Nc1nc2ccc([N+](=O)[O-])cc2s1`, the growth is 11.5%.

With `Cc1cc(Cl)cc(NS(=O)(=O)c2ccc(-c3cnc(C4CC4)o3)cc2)c1`, the growth is 28%.

In the case of `CCOC(=O)C1=C(C)Nc2nc3ccccc3n2C1c1cccc(Br)c1` (stereo unspecified), the growth was 68.2%.

On to `CCOC(=O)c1nn(-c2ccc(C)cc2)c(=O)c2c(N)c(C#N)c(-c3ccc(OC)cc3)cc12`, for which the growth was 94.4%.

With `Cc1ccc(NC(=O)c2cccc(CN3CCN(C)CC3)c2)cc1Oc1ccc(-c2[nH]nc3ncnc(N)c23)cc1`, the growth was 48.6%.

For the compound `O=C1c2c(c3c4cc(Br)ccc4[nH]c3c3ccc4ccccc4c23)C(=O)N1CCN1CCCCC1`, the growth was 10.5%.

With `CC(C)(C)OC(=O)N1CCN(S(=O)(=O)/N=C2\NC(=O)NC2=C(Cl)Cl)CC1`, the growth is 34.3%.
